Values joined by “and” are separate entries in the source; they are usually repeats but may differ in a detail not shown here. Equal entries are not always repeated. Screen size: about 5,500 compounds; about 2,000 (36%) were called active. Another 18% or so got no clear call; they are omitted. Rule as the data show it: active = normalized growth mostly below about 0.91 (no sharp cut-off); inconclusive = no clear call, values can overlap the other calls; inactive = mostly above about 0.92. The list shows a part of the results.
Test: chemical genetic growth profiling, strain panel (AID 1159580);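 also: tested at 20 µM; growth read once vehicle control cultures reached saturation at 30 °C; 1 = growth at the plate median or of vehicle wells; lower values mean less growth of the strain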
Details: S. cerevisiae deletion strains, growth OD

Measured: normalized growth

COc1cc(NC(C)CCCN)c2ncccc2c1 (configuration not stated)
inactive: locus YAL013W, strain DEP1, stronger effect = lower value 1 | locus YAL021C, strain ccr4, stronger effect = lower value 0.972 | locus YAL026C, strain drs2, stronger effect = lower value 1.02 | locus YAL030W, strain snc1, stronger effect = lower value 0.999 | locus YBL061C, strain skt5, stronger effect = lower value 1 | locus YBR009C, strain hhf1, stronger effect = lower value 1.07 | locus YBR021W, strain FUR4, stronger effect = lower value 0.988 | locus YBR023C, strain chs3, stronger effect = lower value 1.02 | locus YBR171W, strain sec66, stronger effect = lower value 1.01 | locus YBR229C, strain ROT2, stronger effect = lower value 1 | locus YBR231C, strain swc5, stronger effect = lower value 0.984 | locus YBR279W, strain paf1, stronger effect = lower value 1.01 | locus YCL011C, strain gbp2, stronger effect = lower value 1.01 | locus YCL016C, strain dcc1, stronger effect = lower value 1.02 | locus YCL029C, strain bik1, stronger effect = lower value 1.02 | locus YCL061C, strain MRC1, stronger effect = lower value 1 | locus YCL069W, strain vba3, stronger effect = lower value 1.01 | locus YCR088W, strain abp1, stronger effect = lower value 1 | locus YDL005C, strain med2, stronger effect = lower value 1 | locus YDL035C, strain GPR1, stronger effect = lower value 1 | locus YDL040C, strain nat1, stronger effect = lower value 1 | locus YDL074C, strain BRE1, stronger effect = lower value 1.01 | locus YDL101C, strain DUN1, stronger effect = lower value 1.02 | locus YDL134C, strain PPH21, stronger effect = lower value 1.01 | locus YDL185W, strain tfp1, stronger effect = lower value 1.01 | locus YDL192W, strain arf1, stronger effect = lower value 1.01 | locus YDR001C, strain nth1, stronger effect = lower value 1.01 | locus YDR069C, strain doa4, stronger effect = lower value 0.977 | locus YDR101C, strain arx1, stronger effect = lower value 1 | locus YDR137W, strain rgp1, stronger effect = lower value 1.03 | locus YDR150W, strain NUM1, stronger effect = lower value 1.01 | locus YDR159W, strain sac3, stronger effect = lower value 0.993 | locus YDR162C, strain NBP2, stronger effect = lower value 1.01 | locus YDR195W, strain ref2 0.99 | locus YDR297W, strain sur2, stronger effect = lower value 1 | locus YDR318W, strain mcm21, stronger effect = lower value 1 | locus YDR334W, strain swr1, stronger effect = lower value 1.01 | locus YDR335W, strain msn5, stronger effect = lower value 1 | locus YDR388W, stronger effect = lower value 1.02 | locus YDR392W, strain spt3, stronger effect = lower value 0.875 | locus YDR502C, strain sam2, stronger effect = lower value 1 | locus YEL003W, strain gim4, stronger effect = lower value 1.01 | locus YEL037C, strain rad23, stronger effect = lower value 1.02 | locus YEL061C, strain CIN8 (second series), stronger effect = lower value 1 | locus YEL061C, strain CIN8, stronger effect = lower value 1 | locus YER015W, strain faa2, stronger effect = lower value 0.989 | locus YER016W, strain bim1, stronger effect = lower value 0.995 | locus YER110C, stronger effect = lower value 1.01 | locus YER111C, strain swi4, stronger effect = lower value 1.01 | locus YER155C, strain BEM2, stronger effect = lower value 0.999 | locus YER167W, strain BCK2, stronger effect = lower value 1.01 | locus YFR010W, strain ubp6, stronger effect = lower value 1.01 | locus YGL078C, strain dbp3, stronger effect = lower value 1.01 | locus YGL086W, strain mad1, stronger effect = lower value 0.981 | locus YGL167C, strain pmr1, stronger effect = lower value 1.01 | locus YGL173C, strain kem1, stronger effect = lower value 1.02 | locus YGL227W, strain vid30, stronger effect = lower value 0.999 | locus YGL240W, strain doc1, stronger effect = lower value 0.985 | locus YGL248W, strain PDE1, stronger effect = lower value 1.01 | locus YGL253W, strain hxk2, stronger effect = lower value 1.03 | locus YGR078C, strain PAC10, stronger effect = lower value 1.02 | locus YGR135W, strain pre9, stronger effect = lower value 0.991 | locus YGR229C, strain SMI1, stronger effect = lower value 1.01 | locus YGR252W, strain gcn5, stronger effect = lower value 0.961 | locus YHR013C, strain ard1, stronger effect = lower value 1 | locus YHR027C, strain rpn1, stronger effect = lower value 1.03 | locus YHR030C, strain SLT2, stronger effect = lower value 1.01 and 1.05 | locus YHR079C, strain IRE1 (second series), stronger effect = lower value 1.01 | locus YHR079C, strain IRE1, stronger effect = lower value 1.05 | locus YHR094C, strain hxt1, stronger effect = lower value 1.01 | locus YHR129C, strain ARP1, stronger effect = lower value 1 | locus YHR142W, strain chs7, stronger effect = lower value 1.05 | locus YHR200W, strain rpn10, stronger effect = lower value 1 | locus YIL066C, strain RNR3, stronger effect = lower value 1.01 | locus YIL073C, strain SPO22, stronger effect = lower value 1.1 | locus YIL125W, strain kgd1, stronger effect = lower value 1.01 | locus YIR030C, strain dcg1, stronger effect = lower value 1.01 | locus YJL092W, strain hpr5, stronger effect = lower value 0.995 | locus YJL095W, strain BCK1 (second series), stronger effect = lower value 1.02 | locus YJL095W, strain BCK1, stronger effect = lower value 1 and 1.03 | locus YJL115W, strain asf1, stronger effect = lower value 1.01 | locus YJL129C, strain trk1, stronger effect = lower value 1.04 | locus YJL134W, strain LCB3, stronger effect = lower value 1 | locus YJL154C, strain vps35, stronger effect = lower value 1 | locus YJL164C, strain tpk1, stronger effect = lower value 1.04 | locus YJL166W, strain qcr8, stronger effect = lower value 0.964 | locus YJL168C, strain set2, stronger effect = lower value 1.01 | locus YJL187C, strain SWE1 (second series), stronger effect = lower value 1.02 | locus YJL187C, strain SWE1, stronger effect = lower value 0.998 | locus YJR043C, strain POL32, stronger effect = lower value 0.995 | locus YJR066W, strain TOR1, stronger effect = lower value 0.977
active: locus YER155C, strain BEM2 (second series), stronger effect = lower value 0.859

Reference: PubChem BioAssay AID1159580 (chemical genetic matrix, 2015)
